# Compound activity (PubChem BioAssay)
# USP8 inh – human USP8 deubiquitinase inhibition; P40818; purified USP8, Ub-rhodamine cleavage fluorescence, 30 min; inhibition, % at 20 µM; 4.2% of 47,000 active
# USP28 inh – blocks human USP28 ubiquitin-rhodamine cleavage; inhibition, % at 25 µM; AID 1645857; Q96RU2; 3% of 47,000 active; purified USP28, Ub-rhodamine cleavage fluorescence, 30 min
# USP17 block – blocks human USP17 ubiquitin-rhodamine cleavage. 6.5% of 47,000 active. purified USP17, Ub-rhodamine cleavage fluorescence, 3 h. AID 1645855. inhibition, % at 50 µM
# USP30 block – inhibitors of human USP30 deubiquitinase; purified USP30, Ub-rhodamine cleavage fluorescence; inhibition, % at 25 µM; 5.3% of 47,000 active; AID 1645860
# USP10 block – blocks human USP10 ubiquitin-rhodamine cleavage. 1.1% of 47,000 active. inhibition, % at 20 µM. Q14694. AID 1645856. purified USP10, Ub-rhodamine fluorescence, 60 min
# An asterisk follows results filed as active; . = no result shown. An excerpt weighted towards active compounds, which were near 14% of everything screened. No stated cut-off is given here; in the data, active means inhibition above about 30%; inactive means the rest.
SMILES,USP8 inh,USP28 inh,USP17 block,USP30 block,USP10 block
CCOc1ccccc1NC(=O)CCn1cnc2ccccc2c1=O,-109.5,8.4,-25.8,10.1,2.9
CC1(C)CC(=O)c2ccc(OCc3ccc([N+](=O)[O-])cc3)cc2O1,-58.2,35.7*,-4.3,-11.1,7.2
COc1ccc2c(c1)c1ncn(CCN3CCCC3)c(=O)c1n2C,-1.2,-14.6,-20.2,-28.5,-4.2
COc1ccc(NS(=O)(=O)c2cccc(NC(=O)CCOc3ccccc3OC)c2)cc1,6.7,.,-3.3,.,6.4
O=C1c2oc3ccccc3c(=O)c2C(c2ccco2)N1c1nc2ccc(F)cc2s1 (configuration not stated),-20.2,-9.6,-10.7,-50.6,-6.9
CCCc1nnc(-c2cc3ccccc3n2CC(=O)NCC2CCCO2)o1 (configuration not stated),-1.2,-13.6,-10.7,-23.6,-2.2
COc1cccc(-n2nnc(C(=O)Nc3ccc(C)c(C)c3)c2C)c1,13.1,58.4*,16.4,6.2,6.3
COc1cccc(N2CCN(C(=O)c3snc(-c4ccncc4)c3N)CC2)c1,3.9,10.0,-1.7,11.1,-0.5
CC1CCCN(S(=O)(=O)c2ccc(-n3cnc(C(=O)N4CCCC4)c3)nc2)C1 (configuration not stated),-4.7,-1.6,29.5,46.2*,0.2
Cc1ccc2nc(CNc3cc(F)ccc3C)cc(=O)n2c1,-3.5,-4.6,-12.3,-56.3,-7.9
CCOC(=O)N1CCC(NC(=O)Cn2ccc3ccccc32)CC1,-0.4,-5.0,-11.0,-5.1,0.0
Cc1cc(C)n(-c2nc3c(c(=O)n2CC(=O)Nc2cccc(C(F)(F)F)c2)CCC3)n1,-4.7,2.6,-2.8,-25.1,-2.8
Cc1ncc2c(c1O)COC(C(C)C)OC2 (configuration not stated),-4.3,-11.0,-5.6,-17.8,-2.8
CC(=O)N1CCc2cc(Br)cc(S(=O)(=O)Nc3cc(C)cc(C)c3)c21,-30.7,-8.5,46.5*,-2.0,5.5
COc1cccc(C(=O)N2CC[C@@H]3NS(=O)(=O)c4ccccc4O[C@H]3CC2)c1,-3.0,-10.2,-13.5,6.1,1.7
CCN(CC)c1ccc2nnc(CCC(=O)NCc3ccc(C)cc3)n2n1,-3.7,-11.9,-20.2,-36.1,-8.1
CCCn1c(=O)c2sccc2n2c(CCC(=O)NCCC3=CCCCC3)nnc12,14.0,4.1,4.6,1.5,-0.9
Cc1ccc(C(=O)[C@H]2C(c3ccccc3OCC#N)=NO[C@]23C(=O)Nc2ccccc23)cc1,8.9,20.6,41.6*,28.8,9.3
COc1ccc(OC)c(NC(=O)C2=C(C)Nc3ncnn3C2c2ccccn2)c1 (configuration not stated),5.3,0.6,7.3,4.4,2.0
O=C(Nc1ccc(S(=O)(=O)N2CCOCC2)cc1)c1oc(=O)c2ccccc2c1-c1ccccc1,12.8,0.2,37.2*,33.9*,4.7
CC1(C(=O)NC2CCCC2)CCC(=O)N1Cc1cccc(Cl)c1 (configuration not stated),0.4,-12.9,-2.0,-11.2,-0.1
O=C(N[C@H]1[C@H](O)[C@H](O)C[C@@H]1c1ccccc1)c1ccc2c(c1)OCCO2,3.2,-13.5,-21.1,-26.5,0.3
Cc1sc2nc(C(C)C)n(C3CCN(CC(=O)NC4CC4)CC3)c(=O)c2c1C,1.8,6.3,2.7,13.9,-0.5
O=c1[nH]c(C2CCN(S(=O)(=O)c3ccc(S(=O)(=O)NC4CC4)cc3)CC2)nc2c1nnn2Cc1ccccc1,0.3,21.8,32.8*,38.7*,22.2
O=c1cc(CSc2ncccn2)nc(N2CCN(c3ccccc3)CC2)[nH]1,17.7,9.3,5.7,22.1,3.7
SMILES,USP8 inh,USP28 inh,USP17 block,USP30 block,USP10 block
O=C1CC(O)C(O)c2cccc(O)c21 (configuration not stated),76.5*,34.1*,90.5*,-4.2,12.5
O=C(NC[C@H]1OC[C@@H]2CCN(C3CCOCC3)C[C@@H]21)c1ccnnc1,-62.2,-8.7,-5.5,-1.0,2.1
O=C(CCc1nc(-c2ccc(F)cc2)no1)N1CCCC(c2nc3ccccc3s2)C1 (configuration not stated),14.5,11.0,2.7,6.1,5.4
CNC(=O)c1cc2nc(N(C)C)n(-c3ccccc3)c2s1,77.4*,18.7,54.4*,-6.5,-3.2
O=C(Nc1ccc(N2CCOCC2)cc1)C(Cc1ccccc1)NS(=O)(=O)c1ccc2c(c1)OCCO2 (configuration not stated),-11.5,37.2*,-6.6,-9.6,17.3
O=c1cc(CNc2ccc(Br)cc2)nc2nc(-c3ccccc3)[nH]n12,45.3*,41.5*,81.9*,31.6*,-8.4
Cn1c(CCC(=O)Nc2ccc3c(c2)CCC3)nc2cc(S(=O)(=O)N3CCOCC3)ccc21,-5.6,6.0,47.7*,32.6*,-4.9
CCc1nc(SCc2ccccc2C)c2oc3ccccc3c2n1,5.1,8.7,28.6,32.0*,3.8
Cc1ccc(CNC(=O)Cn2c(=O)cc(-c3nc(C)no3)c3ccccc32)cc1,6.3,-6.4,42.2*,-7.4,3.9
CN(C)S(=O)(=O)c1ccc(C(=O)Nc2c(C#N)oc3ccccc23)cc1,0.3,27.4,50.8*,25.5,11.0
Cc1c(Cl)cccc1NC(=O)C(C)n1cnc2scc(-c3ccc4c(c3)CCCC4)c2c1=O (configuration not stated),1.0,-47.4,-73.6,-244.2,-5.5
CSc1ccc(CNC(=O)Cn2nc(C)c3c(C)n(-c4ccccc4)nc3c2=O)cc1,88.8*,9.2,40.0*,10.4,45.9*
Clc1ccc(C2=Nc3cc(Cl)ccc3OC2)cc1,56.4*,-8.3,20.7,-50.2,-5.3
CC1CCCN(CCCNC(=O)C2CCN(c3nc4cccnc4n(C)c3=O)CC2)C1 (configuration not stated),-25.1,-14.4,-7.9,-32.3,-3.5
Cc1ccc(NC(=O)c2nnn(-c3ccccc3Br)c2C)cc1C,19.7,84.1*,10.9,10.4,5.5
Cc1ccc(Cn2nnc3c(=O)[nH]c(C4CCN(C(=O)c5ccccc5)CC4)nc32)cc1,14.2,8.9,9.8,43.4*,9.9
Cc1cc(=O)n(CC(=O)NCc2ccc(F)cc2)c(-c2ccccc2)n1,0.2,5.3,4.2,38.6*,1.0
CCN(CCCNC(=O)CCc1nnc2n(Cc3ccc(C)cc3)c(=O)c3ccccc3n12)c1cccc(C)c1,5.8,14.4,6.3,23.9,-0.8
COc1ccccc1-c1nc(-c2nnn(Cc3ccccc3)c2C)no1,7.6,45.3*,24.3,27.1,6.4
Cc1cc(N)cc(C2CN(C(=O)CN3CCCCCC3=O)CCO2)n1 (configuration not stated),1.5,0.2,8.1,13.1,-0.1
Cc1cccc(NCc2cc(=O)n3cc(C)ccc3n2)c1,11.9,25.9,46.3*,7.5,-0.8
CCOc1ccc(Nc2cc(C(=O)NCCc3ccccc3)c3ccccc3n2)cc1,-0.6,-10.2,56.0*,11.7,14.8
CC(C(N)C(=O)NC(C(=O)O)C1OC(c2c[nH]c(=O)[nH]c2=O)C(O)C1O)C(O)c1ccc(O)cn1 (configuration not stated),-67.9,-6.1,-8.1,-59.4,-5.7
